# PubChem BioAssay
# Calls of active or inactive are those of the source. Unless noted, how the calls were made is not given here.
# What was measured:
# [1] = liver-stage malaria parasite load reduction – cell-based, known kinase inhibitor set, luminescence, hepatoma host viability (AID 624392); details: Plasmodium liver stage in hepatoma cells, luciferase luminescence, concentration not given here; liver cell % of control: measured here: host liver cell viability; parasite % of control: stronger effect = lower value;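 further: infected cells incubated roughly two days before readout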
# [2] = altered dexamethasone sensitivity, NF-kB reporter, cell-based, luciferase, IL-1B stimulus (AID 624486); details: IL-1B + dexamethasone, luminescence; percent of negative control (+Dex): actives lie on both sides, concentration not given here; z-score: measured here: IL-1B alone, no Dex;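 on percent of negative control (+Dex): 100% = mean signal of vehicle control wells on the plate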
# [3] = C. elegans survival during P. aeruginosa infection – whole organism (AID 651566);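 further: tested at 14 µM; sign flipped so higher z means a lower ratio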; details: C. elegans killed by P. aeruginosa, survival ratio
# [4] = pro-inflammatory signaling induction in mouse macrophages – cell-based, murine, luminescence (AID 652131); details: murine macrophage pro-inflammatory reporter, stronger effect = higher value
# [5] = molecular target: Cellular tumor antigen p53 (Homo sapiens) (UniProt P04637); assay: GFP-p53 level modulators in HPV16+ cells – imaging, known kinase inhibitor set, EGFP/DsRed ratio (AID 1053116); details: GFP-p53 stability, stronger effect = higher value; EGFP object count: measured here: GFP-p53 positive objects count;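 further: cells exposed to compounds for 24 h at 37 °C before reading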
# Sequence of Cellular tumor antigen p53 (Homo sapiens) (P04637 whole entry, looked up): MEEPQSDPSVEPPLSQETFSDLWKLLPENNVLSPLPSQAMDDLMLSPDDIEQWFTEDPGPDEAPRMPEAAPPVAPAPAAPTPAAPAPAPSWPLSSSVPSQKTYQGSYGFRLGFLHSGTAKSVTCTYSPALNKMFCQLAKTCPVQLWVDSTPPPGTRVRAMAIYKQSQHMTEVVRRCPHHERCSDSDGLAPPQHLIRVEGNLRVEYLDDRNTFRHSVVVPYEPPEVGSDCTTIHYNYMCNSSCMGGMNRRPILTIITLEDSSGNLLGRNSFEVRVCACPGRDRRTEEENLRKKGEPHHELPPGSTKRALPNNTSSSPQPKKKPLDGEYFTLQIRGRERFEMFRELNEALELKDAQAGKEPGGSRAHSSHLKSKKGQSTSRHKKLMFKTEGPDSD
# [6] = inducers of IRF3 signaling, differentiated THP-1 – cell-based, PMA-stimulated THP-1, luminescence (AID 1053176); details: PMA-differentiated THP-1, IRF3 reporter luminescence; stronger effect = higher value
# [7] = MELAS cybrid and Rieske KO viability enhancers – cell-based, MELAS cybrids, Rieske KO mouse fibroblasts, CellTiter-Glo, primary screen (AID 1508586;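 active means mean z-score across replicates of 1.96 or higher in either the MELAS or the Rieske mutant cell line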;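 further: z relative to plate mean and SD of compound and empty wells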); details: low glucose
# [8] = MELAS cybrid survival, CellTiter-Glo 48 h, stronger effect = higher value
# [9] = Rieske KO mouse fibroblast survival, CellTiter-Glo 72 h
SMILES,liver cell % of control [1],parasite % of control [1],percent of negative control (+Dex) [2],z-score [2],z-score [3],z-score [4],EGFP object count [5],EGFP/DsRed ratio [5],fraction signal [6],"z-score [7, 8]","z-score [7, 9]"
NS(=O)(=O)c1ccc(N=Nc2c(O)[nH]c3ccc(-c4cnco4)cc23)cc1,87.3%,140% (inactive),104% (inactive),0.22,-0.29 (inactive),3.29 (inactive),10,0.401 (inactive),0.0025 (inactive),0.293 (inactive),-0.0502
NS(=O)(=O)c1ccc(N=Nc2c(O)[nH]c3ccc(C(=O)NCc4ccncc4)cc23)cc1,77.7%,86.4% (inactive),95% (inactive),-0.595,-0.105 (inactive),0.051 (inactive),8,0.126 (inactive),-0.001 (inactive),-0.207 (inactive),-0.126
COC(=O)Nc1nc2ccc(Oc3ccc(NC(=O)Nc4cccc(C(=O)O)c4)cc3)cc2[nH]1,122%,180% (inactive),118% (inactive),1.69,0.33 (inactive),-0.479 (inactive),5.5,0.0528 (inactive),-0.002 (inactive),-0.776 (inactive),-0.262
O=C1N=c2ccc(N=Cc3c(O)[nH]c4ccccc34)cc2=N1,79.5%,117% (inactive),86% (inactive),-0.205,-0.24 (inactive),1.12 (inactive),5.5,0.268 (inactive),-0.0005 (inactive),1.49 (inactive),-0.0625
COc1ccc(-c2ccc3c(NC(=O)C4CC4)n[nH]c3n2)cc1,119%,77.2% (inactive),130% (inactive),2.11,0.15 (inactive),2.53 (inactive),6,0.0694 (inactive),0.0035 (inactive),1.36 (inactive),0.0157
COc1cc(Nc2ncc3c(C)nc(-c4cccc(Oc5ccccc5)c4)n3n2)cc(OC)c1OC,92.5%,147% (inactive),77% (inactive),-1.34,0.075 (inactive),-0.606 (inactive),8.5,0.0854 (inactive),0 (inactive),0.38 (inactive),0.0156
CCc1ccc(Oc2nccc(-c3c(-c4ccc(F)cc4)ncn3C3CCNCC3)n2)cc1,78.5%,140% (inactive),104% (inactive),0.41,0.125 (inactive),-0.495 (inactive),4.5,0.0563 (inactive),-0.0095 (inactive),-0.158 (inactive),-0.111
Fc1ccc(Nc2nccc(-c3c(-c4ccc(C(F)(F)F)cc4)nn4ncccc34)n2)cc1F,121%,125% (inactive),94.5% (inactive),0.25,0.135 (inactive),-0.216 (inactive),5.5,0.0976 (inactive),0.008 (inactive),-0.717 (inactive),-0.174
CCn1c(-c2nonc2N)nc2ccccc21,97.5%,113% (inactive),80% (inactive),-0.405,0.585 (inactive),0.013 (inactive),3,0.0652 (inactive),-0.0025 (inactive),-0.294 (inactive),-0.443
CC(C)(CO)CNC(=O)c1ccc2[nH]c(O)c(N=Nc3ccc(S(N)(=O)=O)cc3)c2c1,82.1%,103% (inactive),93% (inactive),-0.01,-1.1 (inactive),-0.381 (inactive),3,0.052 (inactive),-0.004 (inactive),-0.345 (inactive),-0.442
COc1cc(/C=N/Nc2ncnc3c2cnn3C(C)C)ccc1O,128%,63.2% (inactive),92.5% (inactive),0.145,-0.5 (inactive),-0.511 (inactive),6.5,0.127 (inactive),-0.006 (inactive),-1.18 (inactive),1.02
O=C(Nc1n[nH]c2nc(-c3ccco3)ccc12)C1CC1,201%,24% (inactive),104% (inactive),-0.105,-0.7 (inactive),0.373 (inactive),2,0.0203 (inactive),-0.008 (inactive),-0.235 (inactive),-0.343
CCN1CCC(CC(=O)NC2NNC3NNC(c4cccc(F)c4F)CC32)CC1 (centres undefined),80.9%,32.2% (inactive),118% (inactive),-0.095,-0.285 (inactive),0.818 (inactive),25.5,0.256 (inactive),-0.004 (inactive),-0.762 (inactive),-0.436
c1ccc(Nc2ncc(-c3ccccc3)o2)cc1,98.7%,93.5% (inactive),246% (active),11.2,-1.27 (inactive),0.128 (inactive),5,0.0918 (inactive),-0.011 (inactive),1.22 (inactive),-0.446
NC(=O)c1sc(-n2cnc3ccc(C(F)(F)F)cc32)cc1OCc1ccccc1Br,104%,160% (inactive),98.5% (inactive),0.57,-0.455 (inactive),-0.965 (inactive),4,0.119 (inactive),0.007 (inactive),-0.166 (inactive),-0.246
COC(=O)c1cncc(/C=C/c2c(C)cc(O)cc2C)c1,108%,131% (inactive),108% (inactive),1.96,0.295 (inactive),-0.608 (inactive),4.5,0.286 (inactive),-0.0065 (inactive),0.159 (inactive),0.14
COc1ccc(Nc2ncc(-c3ccccc3)o2)cc1OC,152%,101% (inactive),154% (inactive),4.41,-0.885 (inactive),4.21 (inactive),3,0.0153 (inactive),-0.0085 (inactive),1.52 (inactive),0.00272
COc1c(C(N)=O)cc(-c2ccc(Cl)cc2)cc1-c1ccc(S(N)(=O)=O)cc1,100%,180% (inactive),90.5% (inactive),0.135,-0.43 (inactive),0.956 (inactive),4,0.128 (inactive),-0.003 (inactive),0.239 (inactive),0.0436
Cc1cc(O)cc(C)c1/C=C/c1cncc(C(=O)N(C)C)c1,97.7%,96.9% (inactive),106% (inactive),0.005,0.18 (inactive),0.003 (inactive),4.5,0.177 (inactive),0.0095 (inactive),-0.281 (inactive),-0.0339
CCn1c(-c2nonc2N)nc2cncc(C(=O)N3CCNCC3)c21,101%,140% (inactive),111% (inactive),0.555,-0.355 (inactive),0.864 (inactive),8,0.129 (inactive),-0.005 (inactive),-0.623 (inactive),0.0786
Cc1ccc(NC(=O)c2ccoc2)cc1-c1ccc(C(=O)NCC2CC2)cc1,104%,120% (inactive),99.5% (inactive),0.73,0.02 (inactive),-0.057 (inactive),2,0.0344 (inactive),-0.016 (inactive),-1.06 (inactive),-0.276
C[C@@H](Oc1cc(-n2cnc3ccc(OC[C@@H](O)CO)cc32)sc1C(N)=O)c1ccccc1Cl,94.6%,81.9% (inactive),90% (inactive),-0.93,0.155 (inactive),-1.41 (inactive),5,0.0656 (inactive),-0.0045 (inactive),-0.759 (inactive),0.965
O=C(NCC1CC1)c1ccc(-c2cccc(C(=O)NC3CC3)c2)cc1,164%,130% (inactive),91.5% (inactive),1.28,-0.465 (inactive),1.36 (inactive),4.5,0.0862 (inactive),0 (inactive),-0.117 (inactive),-0.418
CN(C)c1ccc2[nH]c(O)c(C=Nc3ccc(S(N)(=O)=O)cc3)c2c1,88.2%,103% (inactive),93% (inactive),0.245,0.065 (inactive),0.675 (inactive),6.5,0.209 (inactive),-0.008 (inactive),1.57 (inactive),-0.102
CCn1c(-c2nonc2N)nc2c(N3CCCC3)nccc21,90.8%,137% (inactive),80.5% (inactive),-0.655,-0.89 (inactive),1.27 (inactive),3,0.0699 (inactive),-0.004 (inactive),0.113 (inactive),-0.0304
O=C(Nc1n[nH]c2nc(-c3ccc(O)cc3)c(Br)cc12)C1CC1,74.6%,71% (inactive),206% (active),0.485,0.105 (inactive),-1.27 (inactive),2.5,0.0391 (inactive),-0.013 (inactive),7.51 (active),-0.202
Cc1ccc2c(-c3ccnc(Nc4cccc(C(F)(F)F)c4)n3)c(-c3ccccc3)nn2n1,84.8%,47.5% (inactive),89.5% (inactive),-3.32,-0.495 (inactive),-1.57 (inactive),2.5,0.0663 (inactive),-0.0065 (inactive),0.907 (inactive),-0.257
COc1cc(Nc2ncc3c(C)nc(-c4cccc(C(F)(F)F)c4)n3n2)cc(OC)c1OC,91.6%,120% (inactive),59.5% (inactive),-3.31,0.325 (inactive),-0.389 (inactive),11,0.172 (inactive),0.005 (inactive),1.04 (inactive),0.168
COc1cc2ncn(-c3cc(OCc4ccccc4C(F)(F)F)c(C(C)=O)s3)c2cc1OC,97.8%,91.8% (inactive),82.5% (inactive),-0.63,-0.4 (inactive),-0.463 (inactive),5,0.118 (inactive),0.002 (inactive),-0.657 (inactive),0.0101
